Here are results for twelve molecules from PubChem BioAssay (EPA / NIEHS).

A short description of test [1]: TOX21_p53_BLA_p2_viability: Viability Assessment in the Tox21 HCT-116 p53 Agonism Beta-lactamase Assay, Phase 2 (AID 2283591).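 Note: actives lower the ATP signal meaning cytotoxicity.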 The gist of the method:
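HCT116 p53-bla cells, 4000/well, dosed after 5 h plating (217-fold dilution of DMSO stocks) and incubated 16 h at 37C. Viability taken as cellular ATP by CellTiter-Glo luminescence after 30 min RT; signal loss marks cytotoxicity.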

The target of test [2] is Cellular tumor antigen p53 (Homo sapiens) (UniProt P04637). In words: TOX21_p53_BLA_p2_ratio: Tox21 HCT-116 p53 Agonism Beta-lactamase Assay, Ratio, Phase 2 (AID 2283592). The gist of the method:
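DMSO-normalized, positive-direction endpoint derived from the 460 nm/530 nm FRET ratio in HCT116 p53 beta-lactamase reporter cells exposed 16 h at 37C and loaded with CCF4-AM for 2 h.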

A short description of test [3]: TOX21_p53_BLA_p3_viability: Viability Assessment in the Tox21 HCT-116 p53 Agonism Beta-lactamase Assay, Phase 3 (AID 2283593).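 Note: cells exposed to compound for 16 h before reading.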 The gist of the method: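 HCT116 cells, 4000/well, dosed 5 h after plating by pin transfer (217-fold dilution from DMSO stock) and incubated 16 h at 37C, 5% CO2. Viability read as ATP luminescence with CellTiter-Glo after 30 min at room temperature.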

Test [4] has as its target Cellular tumor antigen p53 (Homo sapiens) (UniProt P04637). In words: TOX21_p53_BLA_p3_ratio: Tox21 HCT-116 p53 Agonism Beta-lactamase Assay, Ratio, Phase 3 (AID 2283596). The gist of the method: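 Cells were seeded at 4000/well, rested 5 h at 37C, then dosed with DMSO compound solutions (217-fold dilution) for 16 h. CCF4-AM substrate was loaded for 2 h at room temperature, and the 460/530 nm emission ratio was fitted for gain of signal versus DMSO.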

The nature of test [5]: TOX21_p53_BLA_p4_viability: Viability Assessment in the Tox21 HCT-116 p53 Agonism Beta-lactamase Assay, Phase 4 (AID 2283597).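 Note: hits lower the luminescence signal meaning cytotoxicity.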 The gist of the method: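 In this multiplexed secondary endpoint, HCT116 cells (4000 per well, compound at 5 h, 16 h treatment) received CellTiter-Glo after the beta-lactamase read. Luminescence after 30 min RT reflects ATP, and falling signal marks cytotoxicity.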

Test [6] deals with Cellular tumor antigen p53 (Homo sapiens) (UniProt P04637). In words: TOX21_p53_BLA_p4_ratio: Tox21 HCT-116 p53 Agonism Beta-lactamase Assay, Ratio, Phase 4 (AID 2283601). The gist of the method: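 HCT-116 p53 beta-lactamase reporter cells (4000/well) preincubated 5 h, then compound (217-fold dilution of DMSO stock) for 16 h at 37C. CCF4-AM substrate added 2 h at room temperature; 460/530 nm emission ratio fitted upward versus DMSO.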
Cellular tumor antigen p53 (Homo sapiens), sequence (P04637 whole entry, looked up): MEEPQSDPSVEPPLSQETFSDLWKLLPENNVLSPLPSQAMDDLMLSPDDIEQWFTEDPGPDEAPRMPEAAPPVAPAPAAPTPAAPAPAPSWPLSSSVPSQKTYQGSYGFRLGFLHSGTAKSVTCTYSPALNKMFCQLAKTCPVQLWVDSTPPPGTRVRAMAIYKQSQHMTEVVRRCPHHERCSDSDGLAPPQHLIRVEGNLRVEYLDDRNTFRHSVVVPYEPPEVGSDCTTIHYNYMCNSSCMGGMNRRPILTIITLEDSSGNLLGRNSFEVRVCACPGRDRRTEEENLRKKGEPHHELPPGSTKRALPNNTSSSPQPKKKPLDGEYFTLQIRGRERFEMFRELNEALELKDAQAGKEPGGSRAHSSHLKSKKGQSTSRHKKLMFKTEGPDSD

Test [7] in a line: TOX21_p53_BLA_p5_viability: Viability Assessment in the Tox21 HCT-116 p53 Agonism Beta-lactamase Assay, Phase 5 (AID 2283600). The gist of the method: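 Here cell health was gauged by ATP levels in wells holding 4000 cells, each treated 16 h with DMSO-delivered compounds at 217-fold dilution; reduced luminescence marked toxicity.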
The target in a further test is PGR (gene 5241) (UniProt P06401). In words: TOX21_PR_BLA_Followup_Antagonist_ratio: Tox21 HEK293 Progesterone Receptor (PR) Antagonism Beta-lactamase Follow-Up Assay, Ratio (AID 2283934).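 Note: PR-UAS-bla HEK293T cells stimulated with 1 nM R5020 agonist for 16 hr.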 The gist of the method:
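Readout is the blue/green (ch2/ch1) substrate cleavage ratio after 2 hours at room temperature, following 16 hr co-treatment of PR-bla HEK293T cells with compound and 1nM promegestone. Multiplexed CellTiter-Glo viability flags cytotoxicity; DMSO baseline.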

The nature of test [8]: TOX21_PR_BLA_Followup_Agonist_viability: Viability Assessment in the Tox21 HEK293 Progesterone Receptor (PR) Agonism Beta-lactamase Follow-Up Assay (AID 2283935).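 Note: signal loss means lower viability so actives are cytotoxic.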 The gist of the method: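 Run multiplexed with the beta-lactamase FRET read, this endpoint measures ATP by CellTiter-Glo luminescence (30 min, room temperature). PR-UAS-bla HEK293T cells received compound 6 hr after plating and were then incubated 16 hr at 37C in 2% stripped serum.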

A short description of test [9]: TOX21_PR_BLA_Followup_Antagonist_viability: Viability Assessment in the Tox21 HEK293 Progesterone Receptor (PR) Antagonism Beta-lactamase Follow-Up Assay (AID 2283936).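 Note: cells exposed to compound with R5020 agonist for 16 h; hits lower the luminescence signal meaning cytotoxicity.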 The gist of the method:
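PR-UAS-bla HEK293T cells in medium with 2% charcoal-stripped FBS were treated with compounds plus R5020 for 16 hr at 37C. After the beta-lactamase read, CellTiter-Glo was added to the same wells and luminescence read after 30 min at room temperature.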

The nature of test [10]: TOX21_PR_LUC_Followup_Agonist_viability: Viability Assessment in the Tox21 HEK293 Progesterone Receptor (PR) Agonism Luciferase Follow-Up Assay (AID 2283941).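 Note: loss of signal means cytotoxicity so actives lower viability.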 The gist of the method:
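Cytotoxicity counter-readout in the PR-A luciferase reporter line HEK293, with 16 h compound exposure at 37C after cells were cultured in charcoal-stripped serum. Cellular ATP quantified by CellTiter-Glo luminescence.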

A short description of test [11]: ACEA_ER_AUC_viability: ACEA Biosciences xCELLigence Real-Time Cell Analysis on Estrogen Receptor Agonism for Viability (AID 2283782).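 Note: hit means loss of impedance signal meaning reduced cell growth or viability.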 The gist of the method:
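Read-out: real-time electrical impedance (RT-CES) area under curve, loss of signal taken as reduced viability, normalized to DMSO baseline. T-47D cells, charcoal-stripped serum medium, compounds up to 100 uM final, continuous exposure, 80 h.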

Each structure is given as a SMILES string. Records with an inconclusive call do not appear. Active and inactive are the calls of the source. Rule for the calls: active = hit-call score of the fitted dose curve at least 0.9, where 1 is the maximum; inconclusive = response in the unintended direction; inactive = score below 0.9.

PGR (gene 5241), sequence (P06401 whole entry, looked up): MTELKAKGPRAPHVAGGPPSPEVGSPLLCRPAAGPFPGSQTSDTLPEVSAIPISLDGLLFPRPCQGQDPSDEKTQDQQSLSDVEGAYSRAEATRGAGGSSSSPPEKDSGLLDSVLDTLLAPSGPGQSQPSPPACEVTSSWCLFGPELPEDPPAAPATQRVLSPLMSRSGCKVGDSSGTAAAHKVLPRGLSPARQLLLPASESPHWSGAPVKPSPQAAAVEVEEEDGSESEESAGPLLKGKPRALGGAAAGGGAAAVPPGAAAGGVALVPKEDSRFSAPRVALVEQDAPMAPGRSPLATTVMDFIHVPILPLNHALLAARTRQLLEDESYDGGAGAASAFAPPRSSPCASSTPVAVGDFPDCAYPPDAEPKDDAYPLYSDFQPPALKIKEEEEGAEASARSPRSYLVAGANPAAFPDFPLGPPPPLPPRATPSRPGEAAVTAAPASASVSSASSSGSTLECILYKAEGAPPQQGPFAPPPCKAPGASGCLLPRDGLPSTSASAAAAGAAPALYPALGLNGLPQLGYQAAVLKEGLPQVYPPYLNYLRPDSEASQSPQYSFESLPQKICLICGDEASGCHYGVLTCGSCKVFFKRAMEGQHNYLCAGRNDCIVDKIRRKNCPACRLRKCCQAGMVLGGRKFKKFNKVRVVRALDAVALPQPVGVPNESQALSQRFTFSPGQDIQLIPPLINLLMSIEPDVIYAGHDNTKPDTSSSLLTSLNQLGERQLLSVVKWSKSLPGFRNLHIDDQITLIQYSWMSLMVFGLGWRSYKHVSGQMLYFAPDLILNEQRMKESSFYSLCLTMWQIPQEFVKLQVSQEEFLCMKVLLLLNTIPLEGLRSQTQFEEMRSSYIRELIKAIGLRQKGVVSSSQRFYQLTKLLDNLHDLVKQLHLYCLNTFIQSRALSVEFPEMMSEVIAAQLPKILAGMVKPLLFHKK

Regarding `NC(=S)N/N=C/c1cccnc1`, the outcome in test [1], in test [2], in test [3], in [4], in [5] and in test [6] was inactive.
In the case of `CN(C1CCCCC1)S(=O)(=O)c1ccccc1N`, the molecule was classed as inactive in test [1], in test [2], in [3], in [4], in [5] and in test [7]. In addition, the result in test [6], in test [8], in test [9] and in test [10] was inactive. In addition, the AC50 with PGR (gene 5241) is 25.7 µM (active).
Consider `Cc1nc2ccccn2c(=O)c1CCN1CCC(C(=O)c2ccc(F)cc2)CC1`, for which the molecule was called inactive in test [1], in test [2], in [3], in [4], in [5] and in test [7]. In addition, the result in [6] was inactive.
For `CCN(CC)c1ccc2c(-c3ccc(S(=O)(=O)O)cc3S(=O)(=O)[O-])c3ccc(=[N+](CC)CC)cc-3oc2c1`, the molecule was classed as inactive in [1], in test [2], in test [3], in test [4], in test [5] and in test [7]. In addition, the outcome in test [6] was inactive.
Regarding `O=C(CO)[C@@H](O)[C@H](O)[C@H](O)CO`, the molecule was called inactive in [1], in test [2], in [3], in [4], in [5] and in test [6].
Turning to `CC1(C)CC(N)CC(C)(C)N1`, the molecule was classed as inactive in [1], in [2], in test [3], in [4], in test [5] and in test [7]. Further, the outcome in test [6] and in [11] was inactive.
With `CN(C/C=C/C#CC(C)(C)C)Cc1cccc2ccccc12`, the call in [1], in test [2], in [3], in test [4], in test [5] and in test [7] was inactive. The outcome in test [6] was inactive.
As to `CC(Cl)=CCCl`, the call in test [1], in [2], in test [3], in [4], in [5] and in test [6] was inactive.
Take `Cc1cccc(C)c1NC(=O)c1ccccc1C(=O)O`: the result in test [1], in test [2], in test [3], in test [4], in test [5] and in test [7] was inactive. Moreover, the result in test [6] was inactive.
Consider `CCCCN1CCCC1C(=O)Nc1c(C)cc(C)cc1C` (configuration not stated), for which the result in test [1], in [2], in test [3], in test [4], in test [5] and in test [7] was inactive. Also, the outcome in [6], in [8] and in [9] was inactive.
Regarding `C[C@]12CCC(=O)C=C1CC[C@@H]1[C@@H]2CC[C@@]2(C)[C@H]1CC[C@]2(O)C(=O)CO`, the molecule was classed as inactive in [1], in test [2], in [3], in test [4], in test [5] and in test [7]. For the same molecule, the outcome (in test [6]; with PGR (gene 5241); in [8]; in test [9]; in test [10]) was inactive.
`OC(CCN1CCCC1)(c1ccccc1)C1CCCCC1` (configuration not stated): the result in test [1], in test [2], in test [3], in test [4], in test [5] and in [7] was inactive. In addition, the outcome in test [6] was inactive.
